{"source": "PubChem BioAssay AID504467", "about": "(National Center for Advancing Translational Sciences (NCATS), 2011)", "note": "Screen size: about 330,000 compounds; about 7,700 (2.3%) were called active. Another 26% or so got no clear call; they are omitted. Calls come from the whole dose curve; as a rule, active = well fitted inhibition curve with a large enough effect; inconclusive = small, poorly fitted or top-dose-only effect, or effect the other way; inactive = flat fitted curve, though single readings scatter. The sample as a whole holds a higher share of actives than the screen did. % is set by controls: 0 for no effect and ±100 for the full control effect; potency is the fitted concentration of half-maximal effect."}
{"test": "qHTS screen for small molecules that inhibit ELG1-dependent DNA repair in human embryonic kidney (HEK293T) cells expressing luciferase-tagged ELG1; note: nearly all actives have a fitted effect of over 55% in size", "conditions": "HEK293T ELG1-luciferase reporter, luminescence, 16 h, DNA damage induced by 5-fluorouridine; series mostly up to 46.1 µM; activity change, negative = inhibition: at the top concentration", "in_short": "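DMSO vehicle served as the neutral condition. Each well held 2,000 cells given 5-fluorouridine plus compound; after 16 hr at 37 °C/5% CO2, ONE-Glo was added and luciferase measured 30 min later.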"}
{"smiles": "Cc1ccc(C(=O)NCC(=O)O)cc1S(=O)(=O)N1CCCCC1", "activity change, negative = inhibition": "12.5% (inactive)"}
{"smiles": "O=[N+]([O-])c1cc(Cl)cc(/C=N/NC(=S)Nc2cc(S(=O)(=O)N3CCOCC3)ccc2Cl)c1O", "Potency": "20.6 µM (active)"}
{"smiles": "CCC(C)n1c(-c2cc(OC)c(OC)c(OC)c2)nc2nc3ccccc3nc21", "note": "(stereo unspecified)", "Potency": "14.6 µM (active)"}
{"smiles": "COc1ccc(N(Cc2cc3ccc(C)cc3[nH]c2=O)S(=O)(=O)c2ccccc2)cc1", "activity change, negative = inhibition": "-22.6% (inactive)"}
{"smiles": "O=C(NN=Cc1ccc(N2CCOCC2)cc1)c1cc2ccccc2cc1O", "activity change, negative = inhibition": "0% (inactive)"}
{"smiles": "Cc1noc(C)c1C(=O)OCC(=O)/C=C1\\N(C)c2ccccc2C1(C)C", "activity change, negative = inhibition": "10.3% (inactive)"}
{"smiles": "CC(C)[C@H](NC(=O)N1CCn2c1nc1ccccc12)C(=O)NCCc1ccccc1", "activity change, negative = inhibition": "6.27% (inactive)"}
{"smiles": "Cc1ccc2nnn(Cc3cccc(C(C)(C)C)c3O)c2c1", "activity change, negative = inhibition": "-1.83% (inactive)"}
{"smiles": "CCOC(=O)c1sc(NC(=O)CSc2nc3c(c(=O)n2-c2ccccc2)SCC3)c(C(=O)OCC)c1C", "activity change, negative = inhibition": "-7.99% (inactive)"}
{"smiles": "Cc1ccccc1NC(=O)CSC1=NCCN1", "activity change, negative = inhibition": "-0.143% (inactive)"}
{"smiles": "COc1ccc(NS(=O)(=O)c2cc(NC(=O)/C=C/c3cc(OC)c(OC)c(OC)c3)ccc2N2CCCCC2)cc1", "activity change, negative = inhibition": "13.2% (inactive)"}
{"smiles": "Cc1cccc(NC(=O)c2ccc3c(=O)n(CC4CCCO4)c(=S)[nH]c3c2)c1", "note": "(stereo unspecified)", "Potency": "16.4 µM (active)"}
{"smiles": "COC(=O)COc1ccc2oc(=O)cc(C)c2c1", "activity change, negative = inhibition": "5.41% (inactive)"}
{"smiles": "O=C(Nc1ccc(S(=O)(=O)NCC2CCCO2)cc1)c1ccc(F)cc1", "note": "(stereo unspecified)", "activity change, negative = inhibition": "-17.1% (inactive)"}
{"smiles": "COc1ccc2[nH]c3c(c2c1)CCN1C(=O)C(CC(=O)NCCCN(C)C)C[C@H](C(=O)N2CCOCC2)[C@@]31CCC1CCCC1", "note": "(stereo partly specified)", "activity change, negative = inhibition": "10.8% (inactive)"}
{"smiles": "COc1ccccc1NC(=O)C1=C(C)Nc2nc3ccccc3n2C1c1cccs1", "note": "(stereo unspecified)", "Potency": "9.2 µM (active)"}
{"smiles": "CCCN(Cc1cc2cccc(C)c2[nH]c1=O)S(C)(=O)=O", "activity change, negative = inhibition": "3.35% (inactive)"}
{"smiles": "CCc1nnc(NC(=O)C2CCN(C(=O)c3ccccc3C)CC2)s1", "activity change, negative = inhibition": "-0.619% (inactive)"}
{"smiles": "CCN(CC(=O)Nc1ccc(OC)cc1)C(=O)c1ccc(Cl)c(S(=O)(=O)N2CCCC2)c1", "activity change, negative = inhibition": "-8.47% (inactive)"}
{"smiles": "C=CCC[C@@H](Cc1ccc(F)cc1)C(=O)O[C@H](CNC(=O)[C@H](CC=C)CC(=O)N(CCO)Cc1ccccc1)c1ccccc1", "Potency": "20.6 µM (active)"}
{"smiles": "CC(=O)c1cccc(OCC(=O)OCC(=O)Nc2cc(S(=O)(=O)N3CCCCC3)ccc2C)c1", "activity change, negative = inhibition": "1.04% (inactive)"}
{"smiles": "Cc1ccc(Nc2ccc(C(N)=O)cc2[N+](=O)[O-])cc1", "activity change, negative = inhibition": "-8.38% (inactive)"}
{"smiles": "C#CCOCCOCCOCCNc1nc(N2CCN(C(=O)[C@H](CO)n3cc([C@@H](N)C(C)C)nn3)CC2)nc(N2CCN(C(=O)[C@H](CCC(=O)O)n3cc([C@@H](N)[C@H](C)CC)nn3)CC2)n1", "activity change, negative = inhibition": "3.33% (inactive)"}
{"smiles": "CCCN1CCn2c3c(c4cc(Br)ccc42)CCCC31", "note": "(stereo unspecified)", "activity change, negative = inhibition": "4.36% (inactive)"}
{"smiles": "C[C@H](CO)N1C[C@H](C)[C@@H](CN(C)Cc2ccc(-c3ccccc3)cc2)Oc2ccc(NC(=O)Cn3cnnn3)cc2C1=O", "activity change, negative = inhibition": "-17.5% (inactive)"}
{"smiles": "Cc1cc(C)n(-c2nc(C(F)(F)F)nc3ccccc23)n1", "activity change, negative = inhibition": "-2.14% (inactive)"}
{"smiles": "CC(C)N(C(=O)[C@H]1C[C@H](CC(=O)NCCC2=CCCCC2)C(=O)N2CCc3c([nH]c4cc(CCC(=O)N(C)C)ccc34)[C@]12C)C(C)C", "activity change, negative = inhibition": "-10.1% (inactive)"}
{"smiles": "CCOC(=O)N1CCN(Cc2nc3c(c(=O)n(C)c(=O)n3C)n2Cc2ccccc2)CC1", "Potency": "10.3 µM (active)"}
{"smiles": "Cc1ccc(NC(=S)NCCc2ccc(Cl)cc2)c(C)c1", "activity change, negative = inhibition": "1.86% (inactive)"}
{"smiles": "COc1ccc(NC(=O)c2cc([N+](=O)[O-])ccc2NC(=O)CNC2CCCCC2C)c(OC)c1", "note": "(stereo unspecified)", "activity change, negative = inhibition": "-1.95% (inactive)"}
{"smiles": "Cc1cc(Nc2ccc(Cl)cc2)nc(N2CCOCC2)n1", "activity change, negative = inhibition": "-11.5% (inactive)"}
{"smiles": "COc1cccc(N(CC(=O)Nc2cccc(F)c2)S(C)(=O)=O)c1", "activity change, negative = inhibition": "0.188% (inactive)"}
{"smiles": "NS(=O)(=O)c1cccc(NC(=O)CN2CCCc3ccccc32)c1", "activity change, negative = inhibition": "-6.2% (inactive)"}
{"smiles": "COc1ccc(-c2nn(-c3ccccc3)cc2C(=O)Nc2nc(CC(C)=O)ns2)cc1", "activity change, negative = inhibition": "-25.3% (inactive)"}
{"smiles": "CCC1(C)NC(=O)N(CC(=O)N2CCN(c3cccc(Cl)c3)CC2)C1=O", "note": "(stereo unspecified)", "activity change, negative = inhibition": "-7.61% (inactive)"}
{"smiles": "Cc1cccc(-c2nc(Nc3ccc(O)cc3)c3ccccc3n2)c1", "Potency": "20.6 µM (active)"}
{"smiles": "CCCCC(=O)NNC(=S)NC(=O)C(c1ccccc1)c1ccccc1", "activity change, negative = inhibition": "-4.87% (inactive)"}
{"smiles": "COc1ccc(Cl)cc1NC(=O)CN(C)C(=O)c1cc(-c2cccs2)nn1-c1ccccc1", "activity change, negative = inhibition": "-10.8% (inactive)"}
{"smiles": "CCC1CCCCN1C(=O)CSc1nc2c(c(=O)n1C)SC(C)C2", "note": "(stereo unspecified)", "activity change, negative = inhibition": "-8.54% (inactive)"}
{"smiles": "COc1ccc2nc(Nc3nc(-c4cc5ccccc5oc4=O)cs3)sc2c1", "Potency": "3.66 µM (active)"}
{"smiles": "CCn1c2ccccc2c2cc(NC(=O)COC(=O)c3cc(S(=O)(=O)N4CCCCC4)ccc3Cl)ccc21", "activity change, negative = inhibition": "18.2% (inactive)"}
{"smiles": "O=C(NC1CCCC1)C(c1ccco1)N(C(=O)c1ccco1)c1ccc(F)cc1", "note": "(stereo unspecified)", "activity change, negative = inhibition": "-2.68% (inactive)"}
{"smiles": "CC(NCC(=O)Nc1cc(Cl)cc(Cl)c1)c1ccccc1", "note": "(stereo unspecified)", "activity change, negative = inhibition": "-8.28% (inactive)"}
{"smiles": "CCc1ccc(NC(=O)Cn2nnc(C(=O)NCc3ccc(OC)cc3)c2N)cc1", "activity change, negative = inhibition": "17.6% (inactive)"}
{"smiles": "Cc1noc(C)c1C(=O)NCC1COc2ccccc2O1", "note": "(stereo unspecified)", "activity change, negative = inhibition": "0.0743% (inactive)"}
{"smiles": "O=C(c1cccc(C(=O)N2CCN(c3ccc(F)cc3)CC2)c1)N1CCN(c2ccc(F)cc2)CC1", "Potency": "18.4 µM (active)"}
{"smiles": "CCCOc1ccc(C(=O)C(CCC(CNCC)C(=O)c2ccc(OCCC)cc2)CNCC)cc1", "note": "(stereo unspecified)", "Potency": "23.1 µM (active)"}
{"smiles": "Cc1nc2sc(C(=O)c3ccccc3)c(N)c2c2c1CCCC2", "activity change, negative = inhibition": "-1.68% (inactive)"}
{"smiles": "COc1cc(C(=O)Nc2oc(-c3ccccc3)c(-c3ccccc3)c2C#N)cc(OC)c1OC", "Potency": "23.1 µM (active)"}
{"smiles": "CN(C)/N=C/c1cn(-c2ccccc2)nc1-c1cccnc1", "activity change, negative = inhibition": "-24.6% (inactive)"}
{"smiles": "CCn1c(NCCc2ccc(OC)c(OC)c2)nc2c1c(=O)n(C)c(=O)n2C", "Potency": "11.6 µM (active)"}
{"smiles": "COc1cccc(CC(=O)Nc2nc(-c3ccc(OC)c(OC)c3)cs2)c1", "Potency": "25.9 µM (active)"}
{"smiles": "Cc1ccnc(N2CCCC(C(=O)Nc3cc(F)ccc3C)C2)n1", "note": "(stereo unspecified)", "activity change, negative = inhibition": "-12.3% (inactive)"}
{"smiles": "COc1ccccc1C(=O)N1CC2(C)CC1CC(C)(C)C2", "note": "(stereo unspecified)", "activity change, negative = inhibition": "-15.1% (inactive)"}
{"smiles": "Cc1cc(NC(=O)C(C)SCC(=O)Nc2ccccc2N2CCCCC2)no1", "note": "(stereo unspecified)", "activity change, negative = inhibition": "-18.5% (inactive)"}
{"smiles": "CN(C)CCNC(=O)Cc1ccc([N+](=O)[O-])cc1", "activity change, negative = inhibition": "15.5% (inactive)"}
{"smiles": "COc1ccc(NC(=O)CC2SC(N3CCCCC3)=NC2=O)cc1OC", "note": "(stereo unspecified)", "activity change, negative = inhibition": "27.7% (inactive)"}
{"smiles": "COc1cccc(C(=O)Nc2nnc(S(=O)(=O)N3CCCCC3)s2)c1", "activity change, negative = inhibition": "-4.91% (inactive)"}
{"smiles": "O=C(CN1CCCCC1)N1c2ccccc2Sc2ccc(C(F)(F)F)cc21", "activity change, negative = inhibition": "-0.87% (inactive)"}
{"smiles": "CN(C)C(CNC(=O)Cc1ccc([N+](=O)[O-])cc1)c1ccccc1", "note": "(stereo unspecified)", "activity change, negative = inhibition": "13.3% (inactive)"}
{"smiles": "CCNS(=O)(=O)c1ccc(CCC(=O)N2CCN(c3ccc(OC)cc3)CC2)cc1", "activity change, negative = inhibition": "-9.27% (inactive)"}
{"smiles": "NC(=O)c1nsc(C(=O)N(CCCN2CCOCC2)C(C(=O)NC2CCCCC2)c2ccc(Cl)cc2)c1N", "note": "(stereo unspecified)", "activity change, negative = inhibition": "5.9% (inactive)"}
{"smiles": "Cc1ccc(S(=O)(=O)N(C)CC(=O)NCC(c2ccc(F)cc2)N2CCOCC2)cc1", "note": "(stereo unspecified)", "activity change, negative = inhibition": "1.93% (inactive)"}
{"smiles": "O=C(Cc1ccc([N+](=O)[O-])cc1)Nc1ccc(C(=O)N2CCOCC2)cc1", "activity change, negative = inhibition": "-15% (inactive)"}
{"smiles": "COc1ccc(N(Cc2ccc(N(C)C)cc2)C(=O)c2ccc(S(C)(=O)=O)cc2)cc1", "activity change, negative = inhibition": "8.66% (inactive)"}
{"smiles": "O=C(CCN1C(=O)[C@@H]2Cc3ccccc3CN2C1=O)NCCc1ccccc1", "activity change, negative = inhibition": "-2.64% (inactive)"}
